Data on 35 compounds can be found in PubChem BioAssay (Tox21).

Structures are written as SMILES. Records with an inconclusive call do not appear. Active and inactive are the calls of the source. The call rests on the fitted dose curve; in most records, active means well fitted activation curve with a large enough effect in the repeat runs; inconclusive means weak or mixed curves; inactive means no such curve, though single readings can be large or run the other way.
On the % scale 0 is the no-effect control and ±100 the full control effect; potency means the concentration at half of the fitted maximal effect.

The target in this assay is Nuclear receptor subfamily 1 group I member 2 (Rattus norvegicus) (UniProt Q9R1A7). Description: Rat pregnane X receptor (rPXR) activation by small molecules, qHTS assay (AID 1346983). Further: nearly all actives have a fitted effect of over 20% in size. The following applies: rPXR luciferase reporter cells, One-Glo luminescence, 24 h; max activation: stronger effect = higher value. A digest of the protocol: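 Cell-based rPXR activation assay: rPXR cells, 2,000 per well, rested 5hr at 37 C, then exposed to compounds in DMSO for 24 hr at 37 C. Luciferase activity read by One-Glo luminescence after 30 min at room temperature.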
Nuclear receptor subfamily 1 group I member 2 (Rattus norvegicus), sequence (Q9R1A7 whole entry, looked up): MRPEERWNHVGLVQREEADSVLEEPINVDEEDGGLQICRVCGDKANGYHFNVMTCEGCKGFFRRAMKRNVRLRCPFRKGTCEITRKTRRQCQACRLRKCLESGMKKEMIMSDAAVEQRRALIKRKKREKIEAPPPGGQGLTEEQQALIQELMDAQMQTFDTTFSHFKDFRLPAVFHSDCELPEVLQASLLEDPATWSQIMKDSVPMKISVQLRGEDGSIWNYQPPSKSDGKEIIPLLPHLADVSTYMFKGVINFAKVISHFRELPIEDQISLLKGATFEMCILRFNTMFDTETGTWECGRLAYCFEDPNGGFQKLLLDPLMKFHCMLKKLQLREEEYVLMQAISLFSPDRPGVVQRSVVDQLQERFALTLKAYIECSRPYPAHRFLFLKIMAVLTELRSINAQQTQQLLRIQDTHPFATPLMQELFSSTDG
As to `CCCCCCCCCC(=O)NO`, the max activation is -0.53% (inactive). Take `CCCCCCCCCCCCCCCC(=O)OC[C@H](COP(=O)([O-])OCC[N+](C)(C)C)OC(=O)CCCCCCCCCCCCCCC`: the max activation is 0.686% (inactive).

As to `CO/N=C(\C(=O)N[C@@H]1C(=O)N2C(C(=O)[O-])=C(C[n+]3ccc(N)n3CCO)CS[C@H]12)c1csc(N)n1`, the max activation was -1.9% (inactive). On the same count and under the same terms, with `CC(C)CCC[C@@H](C)[C@H]1CC[C@H]2[C@@H]3CC=C4C[C@@H](O)CC[C@]4(C)[C@H]3CC[C@]12C` the figure was -2.66% (inactive); with `CC[C@@H](C)[C@H](N)C(=O)O`, -3.95% (inactive). On the same count and under the same terms, with `CC12CCC(C1)C(C)(C)C2=O` (stereo not given) the figure was -2.76% (inactive); with `C[Se]CC[C@H](N)C(=O)O`, -6.85% (inactive); with `C[C@@H]1C(=O)NC2=Nc3cccc(Cl)c3CN21`, 3.73% (inactive). The same measure, in the same setting: with `CCOc1ccc(S(=O)(=O)O)c2cccnc12` the figure was -0.221% (inactive); with `COc1ccc(/C=C/C(=O)O)cc1`, 1.47% (inactive). `Cc1cn([C@H]2C[C@H](O)[C@@H](CO)O2)c(=O)[nH]c1=O`: the max activation was -1.3% (inactive). On the same count and under the same terms, to `CN=C(N)NCCC[C@H](N)C(=O)O` belongs -7.28% (inactive). On to `C/C=C/C1=C(C(=O)O)N2C(=O)[C@@H](NC(=O)[C@H](N)c3ccc(O)cc3)[C@H]2SC1`, for which the max activation is -4.1% (inactive).

As for `O=C(O)/C=C/C(=O)Nc1ccc(S(=O)(=O)Nc2nccs2)cc1`, the max activation is -4.08% (inactive). With `CC(=O)Nc1ccc(OC(C)=O)cc1`, the max activation was -1.35% (inactive). With `NC(=O)C1c2ccccc2CCc2ccccc21`, the max activation is -2.21% (inactive). For `CC12CCC(C[N+](C)(CCC[N+](C)(C)C)C1)C2(C)C` (stereo not given), the max activation is -1.76% (inactive). For `CCC1OC(=O)C[C@@H](O)[C@H](C)[C@@H](O[C@@H]2O[C@H](C)C[C@H](N(C)C)[C@H]2O)[C@@H](CC=O)C[C@@H](C)C(=O)/C=C/[C@]2(C)OC2C1C` (stereo not given in full), the max activation was -4.15% (inactive). In the case of `CS(=O)(=O)c1ccc([C@@H](O)[C@@H](COC(=O)CN)NC(=O)C(Cl)Cl)cc1`, the max activation was -5.77% (inactive). Still for that read-out and setting: to `CC(C)(COP(=O)(O)OP(=O)(O)OC[C@H]1O[C@@H](n2cnc3c(N)ncnc32)[C@H](O)[C@@H]1OP(=O)(O)O)C(O)C(=O)NCCC(=O)NCCS` (stereo not given in full) belongs 0.513% (inactive); to `COc1ccc([C@@H]2CC(=O)c3c(O)cc(O[C@@H]4O[C@H](CO[C@@H]5O[C@@H](C)[C@H](O)[C@@H](O)[C@H]5O)[C@@H](O)[C@H](O)[C@H]4O)cc3O2)cc1O`, -3.19% (inactive); to `CC(=NCc1ccccc1)c1ccccc1O`, -4.51% (inactive). Same read-out and setting: with `Cc1c(O)c(=O)ccn1C` the figure was -3.64% (inactive); with `CNCC(=O)N[C@@H](CCCN=C(N)N)C(=O)N[C@H](C(=O)N[C@@H](Cc1ccc(O)cc1)C(=O)N[C@H](C(=O)N[C@@H](Cc1cnc[nH]1)C(=O)N1CCC[C@H]1C(=O)N[C@@H](C)C(=O)O)C(C)C)C(C)C`, -0.307% (inactive); with `CC[N+](CC)(CC)CCC(O)(c1ccccc1)C1CCCCC1` (stereo not given), -2.27% (inactive). `CC[C@H]1OC(=O)C[C@@H](O)[C@H](C)[C@@H](O[C@@H]2O[C@H](C)[C@@H](O)[C@H](N(C)C)[C@H]2O)[C@@H](CCN2C[C@H](C)C[C@H](C)C2)C[C@@H](C)C(=O)/C=C/C(C)=C/[C@@H]1CO[C@@H]1O[C@H](C)[C@@H](O)[C@@H](OC)[C@H]1OC`: the max activation is -0.718% (inactive). For `N=C(N)n1cccn1`, the max activation was -4.29% (inactive). On the same count and under the same terms, to `CCC(=O)OC(OP(=O)(CCCCc1ccccc1)CC(=O)N1C[C@H](C2CCCCC2)C[C@H]1C(=O)O)C(C)C` (stereo not given in full) belongs -3.49% (inactive). Regarding `O=C1C2CC3CC1CC(O)(C3)C2`, the max activation was -3.68% (inactive). On the same count and under the same terms, to `FC(F)(F)COCC(F)(F)F` belongs -3.1% (inactive). `Nc1nc(NC2CC2)c2ncn([C@@H]3C=C[C@@H](CO)C3)c2n1`: the Potency was 5.01 µM (active).

Turning to `NC(=O)c1cc[n+](CC2=C(C(=O)O)N3C(=O)[C@@H](NC(=O)C(c4ccccc4)S(=O)(=O)[O-])[C@H]3SC2)cc1` (stereo not given in full), the max activation was -2.77% (inactive). Consider `NCC(O)CC(=O)O` (stereo not given), for which the max activation is -2.62% (inactive).

With `NCC[C@H](O)C(=O)N[C@@H]1C[C@H](N)[C@@H](O[C@H]2O[C@H](CN)CC[C@H]2N)[C@H](O)[C@H]1O[C@H]1O[C@H](CO)[C@@H](O)[C@H](N)[C@H]1O`, the max activation is -1.85% (inactive). As for `COC(=O)C(CN)c1c[nH]c2ccc(OC)cc12` (stereo not given), the max activation was -1.11% (inactive).
